PubChem BioAssay (NCI)
About 79,000 compounds went through this panel and 15% of them were active in at least one assay; those are over-represented in the sample as a whole. Unmarked numbers belong to inactive results. Activity calls are given as the source filed them. Rule as the data show it: active = growth inhibition above about 70%; inactive = the rest.

Assays:
[1] = NCI Yeast Anticancer Drug Screen. Data for the rad50 strain (AID 155);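 also: 0% = growth of vehicle-only cultures of the same strain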; conditions: S. cerevisiae rad50 strain growth inhibition; at 50.0 µM; active compounds read high
Procedure, shortened: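 Genetically altered yeast (DNA repair pathway); compound treatment; growth inhibition vs vehicle ctrl.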

[2] = NCI Yeast Anticancer Drug Screen. Data for the mec2-1 strain (AID 157); conditions: S. cerevisiae mec2-1 strain, at 50.0 µM, active compounds read high
Procedure, shortened: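 Each compound was tested on mec2-1 yeast, a strain altered in DNA damage repair or cell cycle control. Growth inhibition is reported relative to vehicle.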

[3] = NCI Yeast Anticancer Drug Screen. Data for the sgs1 mgt1 strain (AID 161);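 also: 0% = growth of cultures given vehicle only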; conditions: S. cerevisiae sgs1 mgt1 strain, at 50.0 µM, active compounds read high
Procedure, shortened: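 Mutant yeast exposed to compound; growth scored against vehicle-only wells.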

[4] = NCI Yeast Anticancer Drug Screen. Data for the cln2 rad14 strain (AID 165);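 also: 0% = growth equal to vehicle treated cultures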; conditions: S. cerevisiae cln2 rad14 strain, at 50.0 µM, active compounds read high
Procedure, shortened: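 Test compounds were added to cln2 rad14 yeast cultures; inhibition of growth was then determined by comparison with vehicle treatment.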

[5] = NCI Yeast Anticancer Drug Screen. Data for the bub3 strain (AID 167); conditions: S. cerevisiae bub3 mutant strain, at 50.0 µM, active compounds read high
Procedure, shortened: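 Yeast carrying a defined mutation is treated with each compound, and growth is compared with that of vehicle-exposed cells to give inhibition.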

[6] = NCI Yeast Anticancer Drug Screen. Data for the mlh1 rad18 strain (AID 175); conditions: S. cerevisiae mlh1 rad18 strain growth inhibition; at 50.0 µM; active compounds read high
Procedure, shortened: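 Inhibition values reflect reduced growth of mutant yeast versus vehicle-treated controls following compound exposure; the mutations affect DNA damage repair.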

Structure (SMILES) | growth inhibition [1] | growth inhibition [2] | growth inhibition [3] | growth inhibition [4] | growth inhibition [5] | growth inhibition [6]
CCCCOc1ccc(Nc2c(C(=O)O)cnc3cc4c(cc23)OCO4)cc1 | -11.1% | 3.25% | -13.7% | 5.4% | -4.85% | 18.4%
CC(=O)NC1C(O)OC(COCc2ccccc2)C(OCc2ccccc2)C1OCc1ccccc1 (stereo unspecified) | 6.9% | -1.8% | -10.4% | 7.25% | -5.35% | -15.1%
O=[N+]([O-])c1cccc(/C=C/COc2ccccc2)c1 | -1.35% | -10.4% | -10.8% | -48.7% | 10.6% | -18.9%
CCCCCCCCCCCCCCCCCN(C)C(=O)OCC | 23.1% | -62.5% | -55.5% | -114% | -7.15% | -30.8%
O=C(CC1C(=O)Nc2ccccc2S1=O)Nc1cccc(Cl)c1 (stereo unspecified) | -32.2% | -31.1% | -4.5% | 18.2% | 10.1% | -25.2%
O=C1C(c2ccccc2)=C(c2ccccc2)c2ccccc21 | -8.2% | 19.6% | 21% | -18.4% | 32% | 14.4%
CCCCSCc1nc2nc(Cl)c(Cl)nc2[nH]1 | -18.1% | -37.2% | -23.9% | 1.15% | -44.8% | -9.25%
COC(=N)Cc1cc(OC)cc(OC)c1 | -2.45% | 6.4% | 7.45% | -12.7% | 21.2% | -6.6%
CCCC1(C)COC(C)(CCC)OC1 (stereo unspecified) | -31.6% | -8.3% | -17.9% | -34.4% | -16.9% | -0.45%
C/C(=N\NC(=S)Nc1ccc([N+](=O)[O-])cc1S(=O)(=O)O)c1ccccn1 | 12.6% | 20.4% | -5.85% | -2.35% | -0.4% | 22.9%
Cc1cc2ccccc2c[n+]1C1CCc2ccccc2C1=O (stereo unspecified) | 7.1% | 5.6% | 30.6% | 24% | 3.4% | 20.2%
CCCCCCCCCCCCCCCCc1ccc(CCCC(=O)O)cc1 | -20.8% | -16.2% | -13.3% | 5.45% | -17.3% | 12.5%
O=C(Nc1ccc(F)c([N+](=O)[O-])c1)N(Cc1ccccc1)c1ccccc1 | 8.05% | 1.05% | 1.55% | 5.95% | 26.9% | 16.9%
CCCC[P+](CCCC)(CCCC)C(C(=O)OC)C(C(=O)OC)=C1SC(C(=O)OC)=C(C(=O)OC)S1 (stereo unspecified) | -0.75% | 0.7% | 6.75% | 6.6% | 19.4% | -45.5%
COC1c2ccccc2C=CN1c1ccc([N+](=O)[O-])cc1[N+](=O)[O-] (stereo unspecified) | 61.8% | 70.4% (active) | 69.2% | 27.4% | 59.1% | 71.2% (active)
COc1ccccc1N=NC1=C2Nc3ccccc3N=C1N(c1ccccc1OC)C(=S)N2c1ccccc1C | -10.3% | -11.3% | -16.4% | -11.5% | -2.95% | -30.4%
OC(c1ccccc1)C(Cl)c1ccccc1 (stereo unspecified) | 1% | -2.25% | 1.9% | -13.8% | -19.3% | 19.8%
O=C(O)c1ccc(Cl)c(N=C/C=C/c2ccccc2)c1 | 1.85% | -37.5% | 6.6% | -15.3% | 3.45% | -6.9%
O=C1OC(c2ccccc2)(C2(c3ccccc3)C=C(c3ccccc3)C(=O)O2)C=C1c1ccccc1 (stereo unspecified) | 39.2% | -3% | 0.7% | -3.8% | 5.3% | 3.15%
COc1ccc(OC)c(C2SCC(=O)N2c2nncs2)c1 (stereo unspecified) | -19.8% | 6% | 15.2% | -17.6% | -8.7% | 2.2%
CCOC(=O)C(=Cn1c(=S)[nH]c2cc(C)ccc21)C(=O)OCC | -19.8% | -39.1% | -16.2% | 13.6% | 0.1% | -11.8%

Structure (SMILES) | growth inhibition [1] | growth inhibition [2] | growth inhibition [3] | growth inhibition [4] | growth inhibition [5] | growth inhibition [6]
Cc1n(C)c(=O)c2ccccc2[n+]1C | 5.35% | 5.75% | -7% | -3.3% | 1.95% | 6.4%
N=C(N)SCc1cccc2ccc3cccc(CSC(=N)N)c3c12 | 4.05% | 8.5% | 17.4% | -3.1% | 2.6% | 30.9%
CCCCCCCCCCC1SCC(=O)N1c1nncs1 (stereo unspecified) | 13.2% | 0.75% | 16.6% | 10.2% | 4.2% | 4.25%
C=C(C)COC(CCC)OCC(=C)C | 6.85% | 8.1% | -8.45% | 8.85% | -2.3% | 21.1%
CCSCCCSCCSCC | 58.5% | 46.5% | 57.5% | 43.7% | 63.5% | 56%
COc1ccc(/C=N/Nc2c([N+](=O)[O-])cc(C)cc2[N+](=O)[O-])cc1 | 35.1% | 13.2% | 16.3% | 13% | 11.8% | 7.8%
O=[N+]([O-])c1ccccc1C(Nc1nncs1)Nc1nncs1 | 17.3% | 22.5% | 41.5% | -6.05% | -3.3% | 2.3%
Nc1cccc(OCc2nc(N)nc(N)c2-c2ccc(Cl)cc2)c1 | -14% | -14.4% | -48.9% | -6.6% | -36% | -20.9%
Cc1ccc(NC(=O)Oc2cc(C)c(Cl)cc2C(C)C)cc1 | -3.9% | 54.2% | 43% | -28.2% | 51.4% | 65%
O=C(O)CCc1cccc2c(=O)cc(-c3ccccc3)oc12 | -10.3% | -1.7% | 0.8% | 30.9% | 8.35% | 3.35%
CC(=O)Oc1cccc(OC(C)=O)c1 | 41.8% | 38.9% | 25.2% | 12.1% | 6.8% | 34.9%
CCOC(=O)C(Cc1c[nH]c2ccccc12)NC(=O)C1(O)C(O)C2(CC)C=CCN3CCC4(c5cc(C6(C(=O)OC)CC7CC(CC)CN(CCc8c6[nH]c6ccccc86)C7)c(OC)cc5N(C)C14)C32 (stereo unspecified) | 20.8% | 20.2% | 7.75% | 32.4% | 17% | 6.2%
CN1C/C(=C\c2ccc(C(=O)O)cc2)C(=O)/C(=C/c2ccc(C(=O)O)cc2)C1 | 33.3% | 5.35% | 28.1% | 20.9% | -5% | 19.7%
Cc1nc2sccn2c1C(=O)NC(=O)Nc1ccc(Cl)cc1 | 0.35% | -14.8% | -2.75% | 5.45% | -9.8% | -16.1%
O=C(Nc1ccc([N+](=O)[O-])cc1Cl)OCCc1ccccn1 | 3.25% | 26.9% | 23.6% | -10.6% | 52% | 20.5%
CC(C)NC(=O)OCc1c(COC(=O)NC(C)C)c(Sc2ccccc2)n2c1CCC2 | 6.6% | -17.1% | 1.85% | -27.6% | 9.1% | 16.2%
CCOC(=O)CC1CC(CN)(C(=O)OCC)CO1 (stereo unspecified) | -21.6% | 12.2% | -6.9% | 3.65% | -0.4% | -22.9%
Clc1cccc(N2CCN(CCN3CCc4c([nH]c5ccccc45)C3c3cccnc3)CC2)c1 (stereo unspecified) | 2.2% | -21.7% | -7.85% | 9.45% | -9.75% | -12%
CC(C)(C)CC(C)(O)COC(=S)S (stereo unspecified) | -10.5% | -18% | 1.65% | -11.2% | -7.45% | 0.55%
COC1OC(CS(=O)(=O)O)C(O)C(O)C1O (stereo unspecified) | -44.5% | -2.15% | -1.85% | -13.6% | -31.9% | -4.3%
